This is part of a sample that, as a whole, favours compounds with a hit. Of some 79,000 tested, about 15% had one in any assay. A number with no mark means an inactive call. No stated cut-off is given here; in the data, active means growth inhibition above about 70%; inactive means the rest.
Test: NCI Yeast Anticancer Drug Screen. Data for the rad50 strain (AID 155);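 further: 0% = growth of vehicle-only cultures of the same strain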
Conditions: S. cerevisiae rad50 strain growth inhibition; at 50.0 µM; active compounds read high
Procedure, shortened: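 DNA repair mutant yeast, compound exposure, growth read-out; inhibition is taken relative to vehicle.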

| SMILES | growth inhibition [%] |
| --- | --- |
| S=c1nc2[nH]c3ccccc3c2n[nH]1 | 8.45 |
| CSc1nsc(N)n1 | -13.3 |
| C=CC(C)(C)n1cc(C2=C(O)C(=O)C(c3cn(C(C)(C)C=C)c4ccccc34)=C(O)C2=O)c2ccccc21 | -1.6 |
| CC(C)N1CC(=O)N2CSCC2C1=O (stereo unspecified) | 14.1 |
| O=C(O)c1cc(I)ccc1O | -6.65 |
| Cn1c(=O)c2[nH]c(CCCCC(=O)O)nc2n(C)c1=O | -7.8 |
| CC(C)(N)CO[C@H]1C[C@H]2CC[C@@]1(C)C2(C)C | 11.8 |
| Cn1c2ccccc2c2nnc(NCCCCO)nc21 | 10.4 |
| CCOC(C=O)OCC | 0.6 |
| CCC(C)C1CCC(O)CC1 (stereo unspecified) | 30.8 |
| C[C@H](CCC[C@H](C)OS(=O)(=O)c1ccccc1)OS(=O)(=O)c1ccccc1 | 9.3 |
| Cc1cccc(C)c1NC(=S)/N=C\c1c(O)[nH]c(=O)[nH]c1=O | -67 |
| C=CC(=O)OC1CCC(C(C)(C)CC)CC1 (stereo unspecified) | 39.9 |
| CC(=O)c1cccc(N(C)S(=O)(=O)c2ccc(C)cc2)c1 | 47.6 |
| O=C1CSc2ccccc2N1 | -35 |
| OCC1OC(n2ccc3c2ncn2ncnc32)C(O)C1O (stereo unspecified) | -20.7 |
| O=[N+]([O-])c1ccc2[nH]c(=S)n(/C=C(/c3ccc(Cl)cc3Cl)S(=O)(=O)Cc3ccc(Cl)cc3Cl)c2c1 | -5.05 |
| C=C(C)[C@@H]1CC[C@]2(CO)CC[C@]3(C)[C@H](CC[C@@H]4[C@@]5(C)CC[C@H](O)C(C)(C)[C@@H]5CC[C@]43C)[C@@H]12 | 15.6 |
| CCCCCC(=O)OCCC1CCCCC1 | 25.6 |

| SMILES | growth inhibition [%] |
| --- | --- |
| CCOC(=O)/C(C#N)=C\c1c[nH]c2ccccc12 | 54.5 |
| O=C1NCC2CCCC1C2 (stereo unspecified) | 6.5 |
| CSCCC(NC(=O)C(Cl)Cl)C(=O)O (stereo unspecified) | -31.6 |
| COc1cc(OC)c2cc(C(=O)c3ccc(C#N)cc3)c(=O)oc2c1 | 17 |
| C#CCSc1nnnn1-c1ccccc1 | -0.6 |
| O=Cc1ccc(F)cc1 | -7.9 |
| NC(CSSCC(N)C(=O)O)C(=O)O (stereo unspecified) | -11.6 |
| C=CCC(OC(C)=O)c1ccc(OC)c(OC)c1 (stereo unspecified) | 11.3 |
| CSc1nc2[nH]ncc2c(=O)[nH]1 | -19.8 |
| Cc1cc2nc(C)c(C)nc2cc1C | -20.5 |
| C=CCC(OC(C)=O)c1ccc(C(C)C)cc1 (stereo unspecified) | 4 |
| CCOC(=O)C1(N)CCCCC1 | 10.3 |
| Cc1ccc(S(N)(=O)=O)cc1Cl | 10.1 |
| CC(=O)c1cccc(NS(=O)(=O)c2ccc(C)cc2)c1 | -4.85 |
| NC(CCl)=NCC12CC3CC(CC(C3)C1)C2 | 52 |
| CCOC(=O)CNC | 3.55 |
| CC(=O)NCNC(C)=O | -4.1 |
| CC(CCC#N)(CCC#N)C(=O)c1ccccc1 | 28.6 |
| O=S(=O)(O)c1cccc2cccnc12 | 4.3 |

Test: NCI Yeast Anticancer Drug Screen. Data for the sgs1 mgt1 strain (AID 161);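 further: 0% = growth of cultures given vehicle only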
Conditions: S. cerevisiae sgs1 mgt1 strain, at 50.0 µM, active compounds read high
Procedure, shortened: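 Inhibition of yeast growth, normalised to vehicle-treated controls, is reported for a strain bearing genetic alterations in DNA damage repair.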

| SMILES | growth inhibition [%] |
| --- | --- |
| S=c1nc2[nH]c3ccccc3c2n[nH]1 | -5.65 |
| CSc1nsc(N)n1 | -4.2 |
| C=CC(C)(C)n1cc(C2=C(O)C(=O)C(c3cn(C(C)(C)C=C)c4ccccc34)=C(O)C2=O)c2ccccc21 | -2.3 |
| CC(C)N1CC(=O)N2CSCC2C1=O (stereo unspecified) | 9.8 |
| O=C(O)c1cc(I)ccc1O | -1.25 |
| Cn1c(=O)c2[nH]c(CCCCC(=O)O)nc2n(C)c1=O | -34.1 |
| CC(C)(N)CO[C@H]1C[C@H]2CC[C@@]1(C)C2(C)C | 2.4 |
| Cn1c2ccccc2c2nnc(NCCCCO)nc21 | 19.1 |
| CCOC(C=O)OCC | 4.35 |
| CCC(C)C1CCC(O)CC1 (stereo unspecified) | 9.15 |
| C[C@H](CCC[C@H](C)OS(=O)(=O)c1ccccc1)OS(=O)(=O)c1ccccc1 | 5.85 |
| Cc1cccc(C)c1NC(=S)/N=C\c1c(O)[nH]c(=O)[nH]c1=O | -32.3 |
| C=CC(=O)OC1CCC(C(C)(C)CC)CC1 (stereo unspecified) | -12.9 |
| CC(=O)c1cccc(N(C)S(=O)(=O)c2ccc(C)cc2)c1 | 21.8 |
| O=C1CSc2ccccc2N1 | 32 |
| OCC1OC(n2ccc3c2ncn2ncnc32)C(O)C1O (stereo unspecified) | -10.4 |
| O=[N+]([O-])c1ccc2[nH]c(=S)n(/C=C(/c3ccc(Cl)cc3Cl)S(=O)(=O)Cc3ccc(Cl)cc3Cl)c2c1 | 16.1 |
| C=C(C)[C@@H]1CC[C@]2(CO)CC[C@]3(C)[C@H](CC[C@@H]4[C@@]5(C)CC[C@H](O)C(C)(C)[C@@H]5CC[C@]43C)[C@@H]12 | -18.1 |
| CCCCCC(=O)OCCC1CCCCC1 | 18.7 |

| SMILES | growth inhibition [%] |
| --- | --- |
| CCOC(=O)/C(C#N)=C\c1c[nH]c2ccccc12 | 46.3 |
| O=C1NCC2CCCC1C2 (stereo unspecified) | -9.3 |
| CSCCC(NC(=O)C(Cl)Cl)C(=O)O (stereo unspecified) | -4.1 |
| COc1cc(OC)c2cc(C(=O)c3ccc(C#N)cc3)c(=O)oc2c1 | 25.1 |
| C#CCSc1nnnn1-c1ccccc1 | 22.2 |
| O=Cc1ccc(F)cc1 | -4.1 |
| NC(CSSCC(N)C(=O)O)C(=O)O (stereo unspecified) | 1.35 |
| C=CCC(OC(C)=O)c1ccc(OC)c(OC)c1 (stereo unspecified) | 14.7 |
| CSc1nc2[nH]ncc2c(=O)[nH]1 | 15.4 |
| Cc1cc2nc(C)c(C)nc2cc1C | -27.2 |
| C=CCC(OC(C)=O)c1ccc(C(C)C)cc1 (stereo unspecified) | -23.4 |
| CCOC(=O)C1(N)CCCCC1 | 11.1 |
| Cc1ccc(S(N)(=O)=O)cc1Cl | 13.2 |
| CC(=O)c1cccc(NS(=O)(=O)c2ccc(C)cc2)c1 | -18.1 |
| NC(CCl)=NCC12CC3CC(CC(C3)C1)C2 | 48.8 |
| CCOC(=O)CNC | -12.7 |
| CC(=O)NCNC(C)=O | 3.75 |
| CC(CCC#N)(CCC#N)C(=O)c1ccccc1 | 25.1 |
| O=S(=O)(O)c1cccc2cccnc12 | 7 |

Source: PubChem BioAssay (NCI)
